Source: PubChem (National Center for Advancing Translational Sciences (NCATS))
Cycloheximide cs = Cycloheximide Counterscreen for Small Molecule Inhibitors of Shiga Toxin; cell reporter, cycloheximide protein synthesis inhibition counterscreen; max response, %; 12% of 300,000 active; AID 2314, 2010; in the data active means max response mostly above about 13%, no sharp cut-off; inactive means mostly below about 14%; further: read at 38.3 µM for the half of the compounds with a filed dose; 0% is about no effect
LmPK inhibitor = qHTS Assay for Inhibitors of Leishmania Mexicana Pyruvate Kinase (LmPK). 0.37% of 290,000 active. Q27686. Potency, µM (titrated, usually from 57.5 µM), for the others: top-dose activity change, negative = inhibition, hits mostly inhibitors. AID 1721, 2009. purified LmPK, Kinase-Glo ATP luminescence, 1 h; further: potency means the concentration at half of the fitted maximal effect; on the % scale 0 is the no-effect control and ±100 the full control effect
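Kinase-Glo luminescence read after 1 h RT reaction of 0.1 nM LmPK with 0.5 mM PEP and 0.1 mM ADP. Activity scaled between uninhibited and enzyme-free controls.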
Giardia FBPA inh = qHTS Assay for Inhibitors of Fructose-1,6-bisphosphate Aldolase from Giardia Lamblia | A8B2U2 | purified Giardia FBPA | Potency, µM (doses to about 59.6 µM), inactives show at the highest dose activity, negative = inhibition, most hits filed as inhibitors | 0.71% of 290,000 active | AID 2451, 2010; further: potency means the concentration at half of the fitted maximal effect; on the % scale 0 is the no-effect control and ±100 the full control effect; nearly all actives have a fitted effect of over 55% in size
Target sequence (A8B2U2 whole entry, looked up): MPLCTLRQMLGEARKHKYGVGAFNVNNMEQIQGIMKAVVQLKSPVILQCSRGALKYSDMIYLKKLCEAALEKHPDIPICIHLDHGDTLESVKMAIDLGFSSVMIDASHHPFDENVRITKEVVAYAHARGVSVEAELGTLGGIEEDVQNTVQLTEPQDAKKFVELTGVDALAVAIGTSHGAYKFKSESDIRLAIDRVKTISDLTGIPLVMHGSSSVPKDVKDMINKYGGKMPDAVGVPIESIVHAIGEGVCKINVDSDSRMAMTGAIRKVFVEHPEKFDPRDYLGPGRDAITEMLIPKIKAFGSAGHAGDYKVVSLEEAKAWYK
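40 nM FBPA preincubated 10 min at RT with compound (up to 57.5 uM final), then substrate plus GAPDH/TPI/NAD/arsenate coupling and diaphorase/resazurin added. Fluorescence read after 20 min at RT, 525/598 nm.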
Tb PYK inh = qHTS of Trypanosoma Brucei Inhibitors | TbPYK enzyme, Kinase-Glo Plus ATP luminescence, 45 min | 0.12% of 410,000 active | pyruvate kinase (Trypanosoma brucei), Q57TT1 | Potency, µM (series often up to 76.8 µM), for inactives: at the highest dose activity, negative = inhibition, usual class: inhibitors; further: potency means the concentration at half of the fitted maximal effect; on the % scale 0 is the no-effect control and ±100 the full control effect; nearly all actives have a fitted effect of over 50% in size
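T. brucei PYK with substrate was exposed to pin-transferred compounds across a concentration series, then started with 130 uM ADP (final). After 45 min at room temperature, Kinase-Glo Plus luminescence was read, normalized and curve-fitted.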
RE007 growth inh = qHTS Assay for Inhibitors of the HIV-1 protein Vpr. S. pombe RE007 Vpr strain, BacTiter-Glo ATP luminescence, 24 h. AID 651644, 2012. 0.21% of 360,000 active. Potency, µM (top dose mostly 92.2 µM), without a hit: at the highest dose activity change, negative = less growth, actives largely listed as inhibitors; active means well fitted falling curve with a large enough effect; inconclusive means small, poorly fitted or top-dose-only effect; inactive means no such curve, though single readings can be large or run the other way; further: potency means the concentration at half of the fitted maximal effect; on the % scale 0 is the no-effect control and ±100 the full control effect; nearly all actives have a fitted effect of over 50% in size
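Fission yeast strain RE007, carrying one chromosomally integrated HIV-1 vpr copy, was seeded at OD 0.01 in PMG+AL medium with 23 nL pinned compound. After 24 h at 30 °C and 99% humidity, viability was read by BacTiter-Glo luminescence.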
Shiga inhibitor = A qHTS for Small Molecule Inhibitors of Shiga Toxin; Vero cells, Shiga toxin protein synthesis inhibition reporter; inhibition, % at 38.7 µM; 9.2% of 290,000 active; in the data active means inhibition mostly above about 28%, no sharp cut-off; inactive means mostly below about 43%; further: 0% is about no effect
Numbers without * were called inactive; ? = inconclusive; . = no result given; + = active, no number; [ ] = dose if it differs, or a comment. Only a selection was taken, and hits are over-represented in it overall. Unless noted, the call rests on the fitted dose curve; in most records, active means well fitted curve in the direction sought with a large enough effect; inconclusive means small, poorly fitted or top-dose-only effect, or another doubt; inactive means no such curve, though single readings can be large; an effect the other way counts as inactive or inconclusive.

SMILES	Cycloheximide cs	LmPK inhibitor	Giardia FBPA inh	Tb PYK inh	RE007 growth inh	Shiga inhibitor
CC(/C=N/NC(=O)CSc1ccccn1)=C\c1ccc(C(C)C)cc1	108*	1%	-3%	1%	40%	+
O=C(Nc1cccnc1)c1cc(-c2cccs2)on1	1	-7%	-3%	-3%	6%	-5
COc1ccc(OCC(=O)N2c3ccccc3CCc3ccccc32)cc1	1	1%	-3%	-2%	0%	-11
O=S(=O)(c1cccs1)N1CN(Cc2cccs2)c2nc3ccccc3nc21	15	9%	-17%	-14%	-15%	19
CN(c1cccc(Cl)c1)S(=O)(=O)c1cccc(C(=O)Nc2nc3ccccc3[nH]2)c1	24*	2%	13%	-5%	5%	32
O=C(c1cc(-c2ccc(O)cc2)on1)N1CCN(c2ccc(F)cc2)CC1	7	-1%	-3%	-4%	6%	5
CC1CCN(C(=O)CSc2nnc(-c3ccccc3Cl)o2)CC1	.	.	.	2%	.	.
O=C(Nc1ccccc1C(=O)N/N=C/c1ccc(F)cc1)c1ccccc1Br	17*	-13%	0%	1%	-10%	17
CCc1cc(C(=O)N(C)CC(=O)Nc2c(Cl)cccc2Cl)sc1C	.	.	.	1%	-13%	.
Cc1nn(C(C)C(=O)Nc2ccc3c(c2)OCO3)c(C)c1[N+](=O)[O-] (configuration not stated)	4	-3%	-9%	-1%	13%	74
Cc1cc(/C=N/NC(=O)c2ccncc2)c(C)n1-c1ccccc1	26*	-3%	-17%	2%	26%	23*
CCOC(=O)N/N=C\c1ccc(OC(=O)c2ccc3c(c2)OCO3)cc1	42*	-4%[11.5 µM]	-13%	-2%	-26%	35
Cc1cc(C)cc(NC(=O)CSc2nccn2Cc2ccco2)c1	22*	-5%	.	-6%	-14%	45
O=C(CN1CCSCC1)N/N=C/c1cccc(Cl)c1	15*	0%	?	-4%	-5%	11
CCOC(=O)c1[nH]nc(C(=O)c2ccc(Br)cc2)c1O	14	-2%	1%	-2%	-16%	63*
O=C(OCc1cc([N+](=O)[O-])cc2c1OCOC2)c1cccnc1SC(F)F	.	.	.	-7%	13%	.
CC1CCCN(C(=O)COc2ccc(Nc3ccccc3)cc2)C1 (configuration not stated)	8	-4%	-3%	1%	-20%	35
O=C(/C=C/c1ccccc1)NCc1cccnc1	3	3%	1%	2%	5%	1
COc1ccc(C2c3c(-c4ccccc4)n[nH]c3C(=O)N2c2ccc(C(=O)O)cc2)c(OC)c1 (configuration not stated)	.	.	.	-5%	.	.
CC(=O)Nc1ccc2[nH]ccc2c1	-6	4%	-6%	5%	-3%	11
COc1c(C(=O)NNC(=O)c2ccccc2Cl)csc1Br	49*	-1%	2%	5%	3%	76*
Cc1ccc(-c2csc(NC(=O)c3c(C)noc3C)n2)cc1	.	.	.	-3%	-25%	.
O=C(CSc1nnnn1-c1ccccc1Cl)Nc1ccc2c(c1)OCCO2	46*	7%	-5%	-3%	5%	84*
COc1ccc(/C=C/c2c(-c3ccc(OC)cc3)oc3cccnc23)cc1	16*	0%	-3%	1%	-11%	31*
COc1ccccc1-c1noc(-c2ccccc2C(=O)Nc2ccccc2)n1	-5	12%	1%	3%	-2%	-7
SMILES	Cycloheximide cs	LmPK inhibitor	Giardia FBPA inh	Tb PYK inh	RE007 growth inh	Shiga inhibitor
c1ccc(OCCSc2ncnc3nc[nH]c23)cc1	.	.	.	-5%	7%	.
N#C/C(=C\c1cc(O)c(O)c(O)c1)C(N)=O	-2	4%	5µM*	?	1%	-8
CCOC(=O)c1c[nH]n(-c2ccc(C)cc2)c1=O	21*	7%	?	-21%	2%	48*
CN(C)CCCN(C(=O)c1ccc(S(=O)(=O)N2CCc3ccccc32)cc1)c1nc2ccc(Cl)cc2s1	10	-8%	.	0%	-5%	-16
O=C(CSc1ncccc1C(=O)O)c1ccc2ccccc2c1	45*	-12%	16%	-11%	-1%	100*
Cc1cc(NC(=O)c2cc3cccc([N+](=O)[O-])c3[nH]2)ccc1F	56*	0%	-17%	0%	-1%	86*
CC(C)c1ccc2nc(SCC(=O)NCC3CCCO3)c(C#N)cc2c1 (configuration not stated)	23	0%	1%	0%	-26%	71*
CCCOC(=O)c1ccc(NC(=O)Cc2cccs2)cc1	35*	5%	-2%	-5%	-11%	51*
Cc1ccsc1/C=C(\CC(=O)O)c1nc2ccccc2o1	22*	-5%	.	2%	-7%	51*
CC(=O)OCC(NC(=O)C1CCCN1C(=O)OC(C)(C)C)C1OC(n2cc(F)c(=O)[nH]c2=O)C(OC(C)=O)C1OC(C)=O (configuration not stated)	-4	.	5%	.	.	19
C=CCc1ccccc1OCCSc1nc2ccc([N+](=O)[O-])cc2s1	-2	-4%	1%	-2%	3%	1
O=C(N/N=C/c1ccccc1OC(F)F)C1=COCCO1	27*	-7%	-11%	-1%	3%	64*
CN1CCN(C(=O)c2cc(-c3ccccc3)on2)CC1	38*	-4%	1%	4%	-1%	109*
CCN(CC)S(=O)(=O)c1cc(C(=O)Nc2cc(C)on2)c(Cl)cc1Cl	1	-9%	15%	1%	0%	-13
CCC(=O)Nc1ccc(C(=O)CSc2nc3ccccc3[nH]2)cc1	3	-1%	1%	4%	1%	-3
CCn1nnnc1SCC(=O)Nc1ccc2c(c1)OCO2	16	6%	-2%	4%	1%	45*
COC(=O)c1ccccc1NC(=O)c1cnn2cccnc12	-1	4%	5%	1%	13%	-14
CCC(=O)NCCc1nc2cc(NC(=O)c3ccc(OC)cc3)ccc2n1C	25*	-2%	0%	0%	-7%	52
COc1ccc(NS(=O)(=O)c2cccc(C(=O)NCC(c3cccs3)N3CCOCC3)c2)cc1 (configuration not stated)	.	.	.	2%	11%	.
C[C@H](N)Cc1c[nH]c2ccc(O)cc12	.	.	-27%	.	.	.
